The source of these data is PubChem BioAssay AID651815 (National Center for Advancing Translational Sciences (NCATS), 2012).

In all, about 2,100 compounds went through this assay and about 1,100 (52%) were called active. Another 29% or so got no clear call; they are omitted. The set was probably picked from earlier hits. Some of the results follow. Unmarked numbers belong to inactive results. The call rests on the fitted dose curve; in most records, active means well fitted inhibition curve with a large enough effect; inconclusive means small, poorly fitted or top-dose-only effect; inactive means no such curve, though single readings can be large or run the other way.
On the % scale 0 is the no-effect control and ±100 the full control effect; potency means the concentration at half of the fitted maximal effect.

The test deals with DNA dC->dU-editing enzyme APOBEC-3F (Homo sapiens) (UniProt Q8IUX4). In words: qHTS for inhibitors of Vif-A3F interactions: Cherry picks counterscreen. Further: nearly all actives have a fitted effect of over 65% in size. The conditions noted are these: HeLa A3F-eYFP/Vif cells, eYFP fluorescence, 24 h; series mostly up to 46.1 µM; activity, negative = inhibitor: at the top concentration. In outline: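 Rescue of Vif-driven A3F-eYFP degradation read as cellular eYFP fluorescence after 24 h compound exposure (several concentrations) in stable HeLa cells; MG132 (2 mM stock) as positive control.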
DNA dC->dU-editing enzyme APOBEC-3F (Homo sapiens), sequence (Q8IUX4 whole entry, looked up): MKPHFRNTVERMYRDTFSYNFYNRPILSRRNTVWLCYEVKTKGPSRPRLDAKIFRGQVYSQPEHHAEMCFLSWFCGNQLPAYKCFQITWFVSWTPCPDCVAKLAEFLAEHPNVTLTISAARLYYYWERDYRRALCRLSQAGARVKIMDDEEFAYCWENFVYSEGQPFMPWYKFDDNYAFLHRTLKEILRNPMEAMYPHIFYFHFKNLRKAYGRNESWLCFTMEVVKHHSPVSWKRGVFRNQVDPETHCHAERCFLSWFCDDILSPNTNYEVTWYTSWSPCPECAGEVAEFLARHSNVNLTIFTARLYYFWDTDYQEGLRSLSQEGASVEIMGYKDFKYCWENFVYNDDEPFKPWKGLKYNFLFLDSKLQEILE
For orientation: qHTS replaces the single test concentration by a dilution series.
As to `COc1ccc(/C=N/NC(=O)c2ccccc2Cl)cc1CSc1nc2ccccc2s1`, the Potency was 4.44 µM (active).

As for `CC1(C)CCN2CCC(C)(C)c3c(O)ccc1c32`, the Potency is 14 µM (active).

Consider `Cc1onc(-c2c(F)cccc2Cl)c1C(=O)O/N=C(\N)c1ccc([N+](=O)[O-])o1`, for which the “activity, negative = inhibitor” value is -16.6% [at 36.9 µM]. Regarding `N#CC(C#N)=C1C=C2C=C(N3CCOCC3)CCC2CC1` (configuration not stated), the “activity, negative = inhibitor” value was 24.4%.

For `CCOC(=O)Cc1csc(NC(=O)c2sc3nc4c(C)cc(C)cc4cc3c2N)n1`, the Potency is 16.4 µM (active). Same read-out and setting: next, `O=C(Nc1nc2ccc(S(=O)(=O)N3CCCC3)cc2s1)C1CCCCC1`: 4.44 µM (active). On the same count and under the same terms, next, `Cc1cccc(Cn2c(=O)n(CCCC(=O)NCc3ccco3)c(=O)c3ccccc32)c1`: 8.86 µM (active).

Turning to `CN1C2CCC1/C(=C/c1cccn1C)C(=O)/C2=C\c1cccn1C`, the Potency is 18.4 µM (active). As to `Nc1c(C(=O)Nc2nccs2)sc2nc(-c3cccs3)cc(C(F)(F)F)c12`, the Potency is 11.2 µM (active). The same measure, in the same setting: next, `O=c1[nH]c(-c2cccnc2)nc2sc(-c3ccccc3)cc12`: 4.44 µM (active). Still for that read-out and setting: next, `Cc1nc2cc(NC(=O)CSc3nc4c(C)cccc4cc3C#N)ccc2s1`: 13 µM (active); `O=C(N/N=C\C=C\c1ccc([N+](=O)[O-])o1)c1cccs1`: 15.8 µM (active). `COc1cc(OC)c(/C=C2\SC(=O)N(CC(=O)Nc3ccccc3F)C2=O)c(OC)c1`: the Potency is 12.5 µM (active).

As to `CN1C(=O)N(C)c2ccc(C=O)c3cccc1c23`, the “activity, negative = inhibitor” value is 14.9%. As to `CC(/C=N/NC(=O)c1cc(-c2ccccc2)nc2ccccc12)=C\c1ccco1`, the Potency was 3.14 µM (active). On to `CCN(CC)c1ccc2c(c1)OC(N)=C(C#N)C2c1cccnc1` (configuration not stated), for which the Potency is 14 µM (active). In the case of `CCN(Cc1ccccc1)c1ccc(/C=C(\C#N)c2ccccn2)cc1`, the “activity, negative = inhibitor” value is -14.8%. As for `CC(C)Cn1c(N)c(C(=O)COC(=O)c2ccc([N+](=O)[O-])o2)c(=O)n(C)c1=O`, the “activity, negative = inhibitor” value was -5.06% [at 36.9 µM]. In the case of `COc1cc(NC(=O)c2ccco2)c(C(=O)OCC(=O)c2c[nH]c3ccccc23)cc1OC`, the “activity, negative = inhibitor” value was -10.7% [at 36.9 µM].

As for `Cc1ccc(C(=O)NCCn2c(N)c(C#N)c3nc4ccccc4nc32)cc1`, the Potency is 18.4 µM (active). Same read-out and setting: next, `COc1ccc(C)cc1Nc1c2c(nc3ccccc13)CCC2`: 1.98 µM (active). The same measure, in the same setting: next, `O=C(NCc1cccnc1)c1cccc(NS(=O)(=O)c2ccc(Br)cc2)c1`: 6.27 µM (active); `CN(C)c1ccc(/C=C/c2ccnc3ccc(I)cc23)cc1`: 6.51 µM (active).

For `COc1cc(/C=C2\SC(=Nc3cccnc3)NC2=O)cc(OC)c1OC`, the “activity, negative = inhibitor” value is -8.69%. For `Cc1cc2cc(C#N)c(SCC(=O)Nc3nonc3C)nc2cc1C`, the Potency was 23.1 µM (active). Still for that read-out and setting: next, `CCCCCCCNc1ccc(/C=C/c2ccnc3ccccc23)cc1`: 23.1 µM (active); `N#Cc1c(-c2ccccc2)c(-c2ccccc2)nn(CC(=O)NNC(=O)Nc2ccccc2)c1=O`: 4.44 µM (active). For `CSc1ccccc1NC(=O)COC(=O)/C=C/c1ccco1`, the “activity, negative = inhibitor” value was 4.47%. For the compound `Nc1c(C(=O)C2CC2)sc2nc(-c3cccs3)cc(C(F)(F)F)c12`, the Potency is 1.16 µM (active). Take `COc1ccc(CN2C(=O)C(C)Nc3ncnc(N4CCc5ccccc5C4)c32)cc1` (configuration not stated): the Potency was 2.8 µM (active). Consider `O=C(C[C@@H]1C/C=C/CC[C@H](Cc2ccc(F)cc2)C(=O)OC[C@@H](Cc2ccccc2)NC1=O)N[C@H](CO)Cc1ccccc1`, for which the Potency is 16.4 µM (active).

For `CCN(CC)c1nc(C)c(C(=S)Nc2cc([N+](=O)[O-])ccc2Cl)s1`, the “activity, negative = inhibitor” value is -0.0972%.

On to `CC(C)COc1ccc(C(=O)N/C(=C/c2cccc([N+](=O)[O-])c2)C(=O)O)cc1`, for which the “activity, negative = inhibitor” value is -5.47% [at 36.9 µM]. With `CCOc1ccc(CNC(=O)c2ccccc2NC(=O)c2nsc3ccccc23)cc1`, the Potency is 16.4 µM (active). `C=CCSc1nc2ccccc2n1C(=O)/C=C/c1cc(OC)c(OC)c(OC)c1`: the Potency is 6.27 µM (active).

Consider `COc1ccc(-c2cc(-c3cccs3)nc3sc(C#N)c(N)c23)cc1`, for which the “activity, negative = inhibitor” value was -19.5%. As to `Cc1ccc(C=Nc2ccccc2C(N)=O)s1`, the Potency was 3.96 µM (active). Consider `O=C(NC(=S)Nc1ccc(N2CCCCC2)c(Cl)c1)c1ccc2c(c1)OCCO2`, for which the “activity, negative = inhibitor” value was -28.4%.

For the compound `COc1ccc2cc(C(=O)C3CCCN(Cc4ccccn4)C3)ccc2c1` (configuration not stated), the “activity, negative = inhibitor” value is -1.67%.

For `COc1cc(-c2noc(C)c2C#Cc2ccc(N)cc2)cc(OC)c1OC`, the Potency was 0.994 µM (active). The same measure, in the same setting: to `COC(=O)c1ccc(NC(=O)CC2Nc3cc(C)c(C)cc3NC2=O)cc1` (configuration not stated) belongs 9.2 µM (active); to `Cc1ccc(S(=O)(=O)Nc2cc(-c3nn(C)c(=O)c4ccccc34)ccc2N2CCOCC2)cc1`, 12.5 µM (active); to `Nc1cccc(CCc2nc3cc4ccccc4cc3[nH]2)c1`, 4.44 µM (active). Take `Cc1ccc(Cn2nnc3c(=O)n(CC(=O)NCc4ccccc4)cnc32)cc1`: the Potency is 14 µM (active).

As to `N#C/C(=C\c1ccc(C(=O)O)cc1)c1nc2sc3c(c2c(=O)[nH]1)CCCC3`, the “activity, negative = inhibitor” value is -7.1%.

On to `Nc1c(C(=O)N/N=C/c2ccc(F)cc2)oc2nc(-c3ccccc3)cc(-c3ccco3)c12`, for which the Potency is 14 µM (active).

Turning to `CC(C)N1CCc2c(sc(NC(=O)c3cc4cc([N+](=O)[O-])ccc4s3)c2C(N)=O)C1`, the Potency was 23.1 µM (active). The same measure, in the same setting: next, `CC(=O)Nc1sc2c(c1-c1nc3ccccc3s1)CCN(C(C)C)C2`: 3.26 µM (active).

For `Cc1cccc(N2CCN(C(=O)c3cccc(N4CCCC4=O)c3)C(C)C2)c1` (configuration not stated), the Potency was 6.27 µM (active). On to `CCN(CC)C(=O)Cn1c(=O)n(-c2ccccc2)c(=O)c2c3c(sc21)CCC3`, for which the Potency is 23.1 µM (active). The same measure, in the same setting: to `Cc1cc(/C=C2\SC(=S)N(Cc3ccco3)C2=O)c(C)n1-c1cccnc1` belongs 20.6 µM (active); to `N#C/C(=C\c1ccc([N+](=O)[O-])o1)c1nc2ccccc2[nH]1`, 8.2 µM (active); to `CCN(CC)c1ccc(C=NNc2ccc([N+](=O)[O-])cn2)cc1`, 10.3 µM (active). Turning to `O=C(NNC1=Nc2cccc3cccc1c23)c1ccc(Br)cc1`, the Potency was 23.1 µM (active). Turning to `Cc1sc2nc(CSCC(=O)Nc3ccccc3C#N)[nH]c(=O)c2c1C`, the “activity, negative = inhibitor” value is -1.56%. With `CN(C)c1ccc(/C=C/c2ccnc3ccccc23)cc1`, the Potency is 18.4 µM (active). On to `CC[n+]1c(/C=C/Nc2ccccc2)oc2ccccc21`, for which the Potency is 18.4 µM (active). Turning to `O=Cc1s/c(=N\S(=O)(=O)c2ccccc2)n(CCCCl)c1Cl`, the Potency was 5.8 µM (active). Take `Cc1cc2nc3c(=O)n(C4CCCCC4)c(=O)[nH]c3nc2cc1N`: the Potency was 9.2 µM (active). The same measure, in the same setting: to `CC(C)(C)C(=O)c1sc2nc(-c3cccs3)cc(C(F)(F)F)c2c1N` belongs 1.84 µM (active). For the compound `N#CC1=C(N)Oc2ccc3ccc(O)cc3c2C1c1ccsc1` (configuration not stated), the “activity, negative = inhibitor” value was -11.7% [at 36.9 µM]. For `COc1cccc(NC(=O)c2sc3nc(C)c(C(=O)Nc4ccc(C)cc4C)c(-c4ccco4)c3c2N)c1`, the “activity, negative = inhibitor” value is -1.31%.
